Data reported in PubChem BioAssay (Tox21).
Where “and” joins values, the source holds several entries; their conditions need not be identical. Equal values may be shown once. Records with an inconclusive call do not appear. Where a structure was tested more than once in an assay, its records may differ in their call. Calls of active or inactive are those of the source. Unless noted, calls follow the shape of the dose curve; as a rule, active = well fitted curve in the direction sought with a large enough effect in the repeat runs; inconclusive = weak or mixed curves; inactive = no such curve, though single readings can be large; an effect the other way counts as inactive or inconclusive.

tested on: not listed separately; assay: qHTS assay to identify small molecule agonists of the androgen receptor (AR) signaling pathway in the presence of an antagonist - cell viability counter screen (AID 1259379); details: MDA-kb2 viability, CellTiter-Fluor, 16 h; series mostly up to 92.4 µM; activity change, negative = cytotoxicity: at the top concentration; also: nearly all actives have a fitted effect of over 25% in size;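 as to activity change, negative = cytotoxicity: MDA-kb2 human breast cancer cells carrying an MMTV luciferase reporter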
Outline: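 Each compound was tested at 15 concentrations on MDA-kb2 cells in the presence of 3.0uM nilutamide. Viability was measured by CellTiter-Fluor fluorescence after a 16 hr incubation at 37C in a CO2-free atmosphere.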
% is scaled to controls: 0 for no effect and ±100 for the full control effect; potency is read from the fitted curve at half-maximal effect.

Structure (SMILES) | activity change, negative = cytotoxicity | Potency
BrCCCBr | -1.17% (inactive) | –
CC(=O)[O-].CC(=O)[O-].CC(=O)[O-].[Cr+3] | 0.272% (inactive) | –
CC[N+]1(CC)CCC(OC(=O)C(O)(c2ccccc2)c2ccccc2)C1 (stereo unspecified) | -0.923% [at 42.5 µM] (inactive) | –
O=S(=O)(NS(=O)(=O)C(F)(F)F)C(F)(F)F | – | 19.3 µM (active)
CCCCN(CCCC)C(=S)[S-].CCCCN(CCCC)C(=S)[S-].[Ni+2] | -1.52% [at 42.5 µM] (inactive) | –
O=c1[nH]c(Cl)c(Cl)cc1Cl | 1.65% (inactive) | –
N#Cc1sc2c(=O)c3ccccc3c(=O)c=2sc1C#N | – | 17.2 µM (active)
CC(=O)[O][Sn]([c]1ccccc1)([c]1ccccc1)[c]1ccccc1 | – | 0.77 µM (active)
C[C@]12C/C(=C/O)C(=O)C[C@@H]1CC[C@@H]1[C@@H]2CC[C@@]2(C)[C@H]1CC[C@]2(C)O | – | 61.7 µM (active) and inactive
O=C(CCCCl)c1ccc(F)cc1 | -0.309% [at 42.5 µM] (inactive) | –
Cc1c([N+](=O)[O-])c(C)c([N+](=O)[O-])c(C(C)(C)C)c1[N+](=O)[O-] | -7.61% (inactive) | –
CC(C)NCC(O)c1ccccc1Cl (stereo unspecified) | 0.998% [at 42.5 µM] (inactive) | –
Cc1ccccc1OP(=O)(Oc1ccccc1C)Oc1ccccc1C | -0.462% (inactive) | –
COP(=S)(OC)Oc1nc(Cl)c(Cl)cc1Cl | 2.26% (inactive) | –
Oc1ccc(Cl)c(Cl)c1 | 3.51% (inactive) | –
CC1=C2C[C@H]3[C@@H](CC=C4C[C@@H](O)CC[C@@]43C)[C@@H]2CC[C@]12O[C@@H]1C[C@H](C)CN[C@H]1[C@H]2C | – | 26.6 µM (active)
CO/N=C(\C(=O)OC)c1ccccc1CO/N=C(\C)c1cccc(C(F)(F)F)c1 | – | 12.2 µM (active)
CCOP(=O)(Sc1ccccc1)Sc1ccccc1 | -2.54% (inactive) | –
CCCCC(CC)COC(=O)c1ccccc1C(=O)OCC(CC)CCCC (stereo unspecified) | 1.85% (inactive) | –
O=c1c2ccccc2c(=O)c2c1cc(Cl)c1[nH]c3c([nH]c12)c(Cl)cc1c(=O)c2ccccc2c(=O)c13 | -0.281% (inactive) | –
O=C(O)[C@H](O)[C@@H](O)C(=O)O | 1.45% (inactive) | –
[Cl-].[Cl-].[Cl-].[Yb+3] | -2.67% (inactive) | –
CNC(C)(C)Cc1ccccc1 | -0.533% [at 42.5 µM] (inactive) | –
CC#C[C@]1(O)CC[C@H]2[C@@H]3C[C@H](C)C4=CC(=O)CC[C@]4(C)[C@H]3CC[C@@]21C | -0.0174% [at 42.5 µM] (inactive) | –
CN=C=O | 1.53% (inactive) | –
O=S1OCC2C(CO1)C1(Cl)C(Cl)=C(Cl)C2(Cl)C1(Cl)Cl (stereo unspecified) | -9.75% (inactive) | –
ClC1(Cl)C2(Cl)C3(Cl)C4(Cl)C(Cl)(Cl)C5(Cl)C3(Cl)C1(Cl)C5(Cl)C24Cl (stereo unspecified) | 0.567% (inactive) | –
CCO/N=C(\CC)C1=C(O)CC(c2c(C)cc(C)cc2C)CC1=O (stereo unspecified) | -0.775% (inactive) | –
CSC(C)(C)/C=N/O | -0.966% (inactive) | –

tested on: not listed separately; assay: qHTS assay to identify small molecule agonists of the estrogen receptor beta (ER-beta) signaling pathway - cell viability counter screen (AID 1259380); details: ER-beta-bla HEK293T viability, CellTiter-Glo luminescence, 16 h; series mostly up to 92.4 µM; activity change, negative = cytotoxicity: at the top concentration; also: nearly all actives have a fitted effect of over 30% in size
Outline: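 Compounds dissolved in DMSO were pin-transferred onto ER-beta-UAS-bla HEK293T cells that had settled 6 hr, and exposure ran 16 hr at 37C. Following the reporter read, CellTiter-Glo luminescence after 30 min at room temperature indicated cytotoxicity.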

Structure (SMILES) | activity change, negative = cytotoxicity | Potency
CC1CCCC1 | -3.44% (inactive) | –
CN1CCc2cc3c(cc2C1O)OCO3 (stereo unspecified) | 7.65% (inactive) | –
CCNS(=O)(=O)C(F)(F)C(F)(F)C(F)(F)C(F)(F)C(F)(F)C(F)(F)C(F)(F)C(F)(F)F | – | 23.3 µM (active)
CN1CCc2cc(Cl)c(O)cc2[C@H]2c3ccccc3CC[C@@H]21 | – | 15 µM (active)
N#CCCl | – | 25.4 µM (active)

molecular target: Androgen receptor (Homo sapiens) (UniProt P10275); assay: qHTS assay to identify small molecule agonists of the androgen receptor (AR) signaling pathway in the presence of an antagonist (AID 1259381; calls by dose curve; also: nearly all actives have a fitted effect of over 15% in size); details: MDA-kb2 MMTV-luciferase, AR agonist + nilutamide, 16 h; series mostly up to 92.4 µM; activation: at the top concentration
Outline: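 Plated MDA-kb2 cells (3,000/well) were pre-incubated 5hr, given nilutamide (3.0uM final) or buffer, then dosed with compounds in DMSO at 15 concentrations. Luciferase activity was quantified by luminescence after 16hr at 37C.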

Androgen receptor (Homo sapiens), sequence (P10275 whole entry, looked up): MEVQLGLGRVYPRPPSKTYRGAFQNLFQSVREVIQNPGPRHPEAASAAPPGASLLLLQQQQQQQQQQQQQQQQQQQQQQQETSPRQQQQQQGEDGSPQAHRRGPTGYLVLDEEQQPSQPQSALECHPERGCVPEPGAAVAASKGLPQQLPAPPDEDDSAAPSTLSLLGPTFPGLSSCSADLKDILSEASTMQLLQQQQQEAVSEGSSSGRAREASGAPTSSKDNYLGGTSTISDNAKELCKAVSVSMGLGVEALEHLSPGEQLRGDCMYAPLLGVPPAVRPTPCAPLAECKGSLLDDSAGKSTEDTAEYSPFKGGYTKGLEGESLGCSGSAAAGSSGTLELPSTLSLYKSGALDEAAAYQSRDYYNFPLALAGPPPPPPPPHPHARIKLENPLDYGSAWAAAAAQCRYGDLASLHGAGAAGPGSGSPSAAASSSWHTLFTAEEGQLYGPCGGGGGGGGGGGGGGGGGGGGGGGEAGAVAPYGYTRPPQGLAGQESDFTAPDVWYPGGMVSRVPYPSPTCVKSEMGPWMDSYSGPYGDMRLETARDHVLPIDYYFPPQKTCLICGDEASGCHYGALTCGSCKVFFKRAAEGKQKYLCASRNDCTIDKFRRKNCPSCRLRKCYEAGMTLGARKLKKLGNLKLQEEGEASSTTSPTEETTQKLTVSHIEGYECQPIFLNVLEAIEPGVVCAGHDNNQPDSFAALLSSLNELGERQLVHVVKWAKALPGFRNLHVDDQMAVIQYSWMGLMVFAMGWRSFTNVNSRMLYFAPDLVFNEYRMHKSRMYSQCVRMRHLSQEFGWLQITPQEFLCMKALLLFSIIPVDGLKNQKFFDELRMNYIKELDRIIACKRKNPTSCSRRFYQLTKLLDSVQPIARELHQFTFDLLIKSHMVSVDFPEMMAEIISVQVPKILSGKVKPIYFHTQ

Structure (SMILES) | activation | Potency
BrCCCBr | 11.9% (inactive) | –
O=C1C2(Cl)C3(Cl)C4(Cl)C(Cl)(Cl)C5(Cl)C3(Cl)C1(Cl)C5(Cl)C24Cl (stereo unspecified) | – | 13.5 µM (active) and inactive
O=c1[nH]c(Cl)c(Cl)cc1Cl | 4.15% (inactive) | –
N#Cc1sc2c(=O)c3ccccc3c(=O)c=2sc1C#N | -9% (inactive) | –
O=C(CCCCl)c1ccc(F)cc1 | 1.13% [at 42.5 µM] (inactive) | –
CC(C)NCC(O)c1ccccc1Cl (stereo unspecified) | -0.872% [at 42.5 µM] (inactive) | –
CCNS(=O)(=O)C(F)(F)C(F)(F)C(F)(F)C(F)(F)C(F)(F)C(F)(F)C(F)(F)C(F)(F)F | -4.27% (inactive) | –
Cc1ccccc1OP(=O)(Oc1ccccc1C)Oc1ccccc1C | -2.77% (inactive) | –
CC1=C2C[C@H]3[C@@H](CC=C4C[C@@H](O)CC[C@@]43C)[C@@H]2CC[C@]12O[C@@H]1C[C@H](C)CN[C@H]1[C@H]2C | -4.1% [at 42.5 µM] (inactive) | –
CC#C[C@]1(O)CC[C@H]2[C@@H]3C[C@H](C)C4=CC(=O)CC[C@]4(C)[C@H]3CC[C@@]21C | – | 237 nM (active)
COP(=O)(OC)O/C(=C\Cl)c1cc(Cl)c(Cl)cc1Cl | -8.94% (inactive) | –
O=S1OCC2C(CO1)C1(Cl)C(Cl)=C(Cl)C2(Cl)C1(Cl)Cl (stereo unspecified) | – | inactive
ClC1(Cl)C2(Cl)C3(Cl)C4(Cl)C(Cl)(Cl)C5(Cl)C3(Cl)C1(Cl)C5(Cl)C24Cl (stereo unspecified) | 0.143% (inactive) | –
CCO/N=C(\CC)C1=C(O)CC(c2c(C)cc(C)cc2C)CC1=O (stereo unspecified) | 7.14% (inactive) | –

tested on: not listed separately; assay: qHTS assay to identify small molecule antagonists of the estrogen receptor beta (ER-beta) signaling pathway - cell viability counter screen (AID 1259382); details: ER-beta-UAS-bla HEK293T viability, CellTiter-Glo luminescence, 16 h; series mostly up to 92.4 µM; activity change, negative = cytotoxicity: at the top concentration; also: nearly all actives have a fitted effect of over 55% in size;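 as to activity change, negative = cytotoxicity: HEK293T cells carrying ER-beta-UAS-bla reporter stimulated with estradiol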
Outline: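 CellTiter-Glo ATP luminescence measured after the LiveBLAzer read in the same wells; ER-beta-UAS-bla HEK293T cells, 16 hr compound treatment with 1nM 17-beta-estradiol agonist at 37C, 5% CO2.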

Structure (SMILES) | activity change, negative = cytotoxicity | Potency
CC1CCCC1 | -0.89% (inactive) | –
CN1CCc2cc3c(cc2C1O)OCO3 (stereo unspecified) | -4.46% (inactive) | –
BrCCCBr | -0.271% (inactive) | –
CC(=O)[O-].CC(=O)[O-].CC(=O)[O-].[Cr+3] | 3.71% (inactive) | –
O=C1C2(Cl)C3(Cl)C4(Cl)C(Cl)(Cl)C5(Cl)C3(Cl)C1(Cl)C5(Cl)C24Cl (stereo unspecified) | – | 26.9 µM (active) and 58.5 µM (active)
CC[N+]1(CC)CCC(OC(=O)C(O)(c2ccccc2)c2ccccc2)C1 (stereo unspecified) | -0.602% [at 42.5 µM] (inactive) | –
O=S(=O)(NS(=O)(=O)C(F)(F)F)C(F)(F)F | -12.5% (inactive) | –
CCCCN(CCCC)C(=S)[S-].CCCCN(CCCC)C(=S)[S-].[Ni+2] | -0.136% [at 42.5 µM] (inactive) | –
N#Cc1sc2c(=O)c3ccccc3c(=O)c=2sc1C#N | – | 17.2 µM (active)
CC(=O)[O][Sn]([c]1ccccc1)([c]1ccccc1)[c]1ccccc1 | – | 0.137 µM (active)
C[C@]12C/C(=C/O)C(=O)C[C@@H]1CC[C@@H]1[C@@H]2CC[C@@]2(C)[C@H]1CC[C@]2(C)O | – | 49 µM (active)
O=C(CCCCl)c1ccc(F)cc1 | 4.02% [at 42.5 µM] (inactive) | –
CC(C)NCC(O)c1ccccc1Cl (stereo unspecified) | -0.437% [at 42.5 µM] (inactive) | –
CCNS(=O)(=O)C(F)(F)C(F)(F)C(F)(F)C(F)(F)C(F)(F)C(F)(F)C(F)(F)C(F)(F)F | -0.0688% (inactive) | –
Oc1ccc(Cl)c(Cl)c1 | -23.5% (inactive) | –
CC1=C2C[C@H]3[C@@H](CC=C4C[C@@H](O)CC[C@@]43C)[C@@H]2CC[C@]12O[C@@H]1C[C@H](C)CN[C@H]1[C@H]2C | -9.3% [at 42.5 µM] (inactive) | –
CO/N=C(\C(=O)OC)c1ccccc1CO/N=C(\C)c1cccc(C(F)(F)F)c1 | -12.4% (inactive) | –

Structure (SMILES) | activity change, negative = cytotoxicity | Potency
CCOP(=O)(Sc1ccccc1)Sc1ccccc1 | 1.93% (inactive) | –
CCCCC(CC)COC(=O)c1ccccc1C(=O)OCC(CC)CCCC (stereo unspecified) | 4.66% (inactive) | –
CN1CCc2cc(Cl)c(O)cc2[C@H]2c3ccccc3CC[C@@H]21 | -25.8% [at 42.5 µM] (inactive) | –
O=c1c2ccccc2c(=O)c2c1cc(Cl)c1[nH]c3c([nH]c12)c(Cl)cc1c(=O)c2ccccc2c(=O)c13 | 8.51% (inactive) | –
O=C(O)[C@H](O)[C@@H](O)C(=O)O | 1.43% (inactive) | –
[Cl-].[Cl-].[Cl-].[Yb+3] | 0.258% (inactive) | –
CNC(C)(C)Cc1ccccc1 | 1.36% [at 42.5 µM] (inactive) | –
CC#C[C@]1(O)CC[C@H]2[C@@H]3C[C@H](C)C4=CC(=O)CC[C@]4(C)[C@H]3CC[C@@]21C | -10.9% [at 42.5 µM] (inactive) | –
CN=C=O | 3.08% (inactive) | –
c1ccc2c(c1)cc1ccc3cccc4ccc2c1c34 | -8.39% (inactive) | –
COP(=O)(OC)O/C(=C\Cl)c1cc(Cl)c(Cl)cc1Cl | -13.4% (inactive) | –
ClC1(Cl)C2(Cl)C3(Cl)C4(Cl)C(Cl)(Cl)C5(Cl)C3(Cl)C1(Cl)C5(Cl)C24Cl (stereo unspecified) | 1.02% (inactive) | –
CCO/N=C(\CC)C1=C(O)CC(c2c(C)cc(C)cc2C)CC1=O (stereo unspecified) | -23.3% (inactive) | –
O=S1(=O)OCC2C(CO1)C1(Cl)C(Cl)=C(Cl)C2(Cl)C1(Cl)Cl (stereo unspecified) | -5.17% (inactive) | –
c1ccc(N=NNc2ccccc2)cc1 | -18.3% (inactive) | –
CSC(C)(C)/C=N/O | 1.82% (inactive) | –
